In ChEMBL document CHEMBL1961873, “Compounds: GSK PKIS; Assays: Nanosyn kinase panel” (2012) one finds inhibition data, which are given here for twelve compounds.

Several values for one entry are separate records, joined by “and”; a condition that tells them apart may be missing. Equal entries are not always repeated.

Experiment [1] deals with Serine/threonine-protein kinase PAK 6 (Homo sapiens) (UniProt Q9NQU5). The note with it: at 1 µM.
Experiment [2] concerns Tyrosine-protein kinase ABL1 (Homo sapiens), P00519 [E255K]. The settings on record: at 0.1 µM.
Experiment [3] has the same test system. The settings on record: at 1 µM.
Experiment [4] deals with Tyrosine-protein kinase ABL1 (Homo sapiens), P00519 [H396P]. The settings on record: at 0.1 µM.
The test system is the same in experiment [5]. The settings on record: at 1 µM.
In experiment [6] the test system is Tyrosine-protein kinase ABL1 (Homo sapiens), P00519 [M351T]. The note with it: at 0.1 µM.
Experiment [7] has the same test system. The settings on record: at 1 µM.
Experiment [8] concerns Tyrosine-protein kinase ABL1 (Homo sapiens), P00519 [Q252H]. The note with it: at 0.1 µM.
Experiment [9] shares this test system. The settings on record: at 1 µM.
For experiment [10], the system named is Tyrosine-protein kinase ABL1 (Homo sapiens), P00519 [T315I]. The settings on record: at 0.1 µM.
For experiment [11] the test system is unchanged. The note with it: at 1 µM.
The subject of experiment [12] is Tyrosine-protein kinase ABL1 (Homo sapiens), P00519 [Y253F]. The note with it: at 0.1 µM.
For experiment [13] the test system is unchanged. The settings on record: at 1 µM.
Experiment [14] addresses Tyrosine-protein kinase ABL1 (Homo sapiens) (UniProt P00519). The note with it: at 0.1 µM.
Experiment [15] has the same target. The settings on record: at 1 µM.
The target in experiment [16] is ALK tyrosine kinase receptor (Homo sapiens) (UniProt Q9UM73). The note with it: at 0.1 µM.
Sequence of ALK tyrosine kinase receptor (Homo sapiens) (Q9UM73 19-1620 limits assumed): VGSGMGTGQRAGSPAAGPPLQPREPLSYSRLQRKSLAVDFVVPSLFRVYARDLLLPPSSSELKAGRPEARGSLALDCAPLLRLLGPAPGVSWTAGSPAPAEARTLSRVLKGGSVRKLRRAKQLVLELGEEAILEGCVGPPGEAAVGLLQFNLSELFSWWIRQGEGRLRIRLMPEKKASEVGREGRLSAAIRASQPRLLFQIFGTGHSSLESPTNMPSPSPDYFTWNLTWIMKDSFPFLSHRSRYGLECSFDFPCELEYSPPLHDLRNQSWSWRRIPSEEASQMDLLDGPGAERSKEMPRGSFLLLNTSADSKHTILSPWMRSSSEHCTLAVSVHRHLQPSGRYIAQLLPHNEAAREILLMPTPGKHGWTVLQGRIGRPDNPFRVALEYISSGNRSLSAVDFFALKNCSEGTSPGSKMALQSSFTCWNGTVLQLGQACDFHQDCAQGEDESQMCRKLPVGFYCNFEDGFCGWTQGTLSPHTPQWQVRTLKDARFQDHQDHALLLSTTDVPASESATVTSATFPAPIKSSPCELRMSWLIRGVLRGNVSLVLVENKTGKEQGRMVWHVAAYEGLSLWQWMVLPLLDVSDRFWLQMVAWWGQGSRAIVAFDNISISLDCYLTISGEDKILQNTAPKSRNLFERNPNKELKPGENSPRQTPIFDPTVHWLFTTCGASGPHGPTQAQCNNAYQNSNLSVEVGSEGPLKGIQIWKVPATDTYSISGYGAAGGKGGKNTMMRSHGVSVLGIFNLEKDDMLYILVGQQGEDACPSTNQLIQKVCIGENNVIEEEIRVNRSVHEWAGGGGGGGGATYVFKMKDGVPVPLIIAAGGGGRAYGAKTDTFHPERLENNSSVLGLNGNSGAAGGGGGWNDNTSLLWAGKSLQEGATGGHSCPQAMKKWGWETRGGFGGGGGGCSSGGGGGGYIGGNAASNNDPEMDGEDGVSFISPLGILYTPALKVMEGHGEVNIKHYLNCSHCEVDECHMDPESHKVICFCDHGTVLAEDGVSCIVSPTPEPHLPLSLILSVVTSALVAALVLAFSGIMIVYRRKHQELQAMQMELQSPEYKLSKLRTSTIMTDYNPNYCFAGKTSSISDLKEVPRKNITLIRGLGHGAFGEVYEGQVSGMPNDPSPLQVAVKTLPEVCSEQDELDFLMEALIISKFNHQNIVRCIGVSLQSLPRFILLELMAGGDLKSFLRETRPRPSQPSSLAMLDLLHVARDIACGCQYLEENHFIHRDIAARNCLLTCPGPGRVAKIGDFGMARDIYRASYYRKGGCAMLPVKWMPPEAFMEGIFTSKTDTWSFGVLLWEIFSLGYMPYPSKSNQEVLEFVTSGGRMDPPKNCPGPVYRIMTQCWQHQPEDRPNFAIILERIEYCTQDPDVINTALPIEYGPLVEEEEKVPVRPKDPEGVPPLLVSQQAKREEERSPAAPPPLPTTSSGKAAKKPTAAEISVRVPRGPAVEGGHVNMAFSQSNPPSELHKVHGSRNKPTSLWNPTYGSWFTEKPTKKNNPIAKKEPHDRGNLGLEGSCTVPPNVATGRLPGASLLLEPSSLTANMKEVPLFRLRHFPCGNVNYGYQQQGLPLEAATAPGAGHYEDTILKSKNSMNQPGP
The target is the same in experiment [17]. The settings on record: at 1 µM.
Experiment [18] has as its target Tyrosine-protein kinase ABL2 (Homo sapiens) (UniProt P42684). The note with it: at 0.1 µM.
Experiment [19] has the same target. The note with it: at 1 µM.
Experiment [20] has as its target Tyrosine-protein kinase receptor UFO (Homo sapiens) (UniProt P30530). The note with it: at 0.1 µM.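 Further: values are mean percent inhibition of AXL from the GSK PKIS screen.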

Sequence of Serine/threonine-protein kinase PAK 6 (Homo sapiens) (Q9NQU5 whole entry, looked up): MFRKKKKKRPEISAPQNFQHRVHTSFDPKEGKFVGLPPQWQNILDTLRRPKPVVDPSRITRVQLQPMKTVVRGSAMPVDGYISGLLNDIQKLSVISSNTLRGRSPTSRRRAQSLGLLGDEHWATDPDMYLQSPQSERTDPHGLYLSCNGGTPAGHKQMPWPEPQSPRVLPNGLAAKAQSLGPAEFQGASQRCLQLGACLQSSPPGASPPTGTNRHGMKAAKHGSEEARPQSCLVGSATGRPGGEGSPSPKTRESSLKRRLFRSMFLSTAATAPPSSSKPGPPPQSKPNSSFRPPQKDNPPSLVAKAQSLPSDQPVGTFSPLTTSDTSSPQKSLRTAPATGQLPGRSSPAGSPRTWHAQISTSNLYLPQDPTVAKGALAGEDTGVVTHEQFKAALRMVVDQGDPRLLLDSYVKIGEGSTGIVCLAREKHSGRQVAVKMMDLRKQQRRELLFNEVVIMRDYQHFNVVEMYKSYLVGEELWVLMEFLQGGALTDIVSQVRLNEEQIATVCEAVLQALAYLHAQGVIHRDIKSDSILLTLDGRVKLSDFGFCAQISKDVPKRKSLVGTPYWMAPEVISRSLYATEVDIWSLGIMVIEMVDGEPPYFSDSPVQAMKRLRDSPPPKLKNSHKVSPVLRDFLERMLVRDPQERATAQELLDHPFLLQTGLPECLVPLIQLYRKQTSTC
Sequence of Tyrosine-protein kinase ABL2 (Homo sapiens) (P42684 whole entry): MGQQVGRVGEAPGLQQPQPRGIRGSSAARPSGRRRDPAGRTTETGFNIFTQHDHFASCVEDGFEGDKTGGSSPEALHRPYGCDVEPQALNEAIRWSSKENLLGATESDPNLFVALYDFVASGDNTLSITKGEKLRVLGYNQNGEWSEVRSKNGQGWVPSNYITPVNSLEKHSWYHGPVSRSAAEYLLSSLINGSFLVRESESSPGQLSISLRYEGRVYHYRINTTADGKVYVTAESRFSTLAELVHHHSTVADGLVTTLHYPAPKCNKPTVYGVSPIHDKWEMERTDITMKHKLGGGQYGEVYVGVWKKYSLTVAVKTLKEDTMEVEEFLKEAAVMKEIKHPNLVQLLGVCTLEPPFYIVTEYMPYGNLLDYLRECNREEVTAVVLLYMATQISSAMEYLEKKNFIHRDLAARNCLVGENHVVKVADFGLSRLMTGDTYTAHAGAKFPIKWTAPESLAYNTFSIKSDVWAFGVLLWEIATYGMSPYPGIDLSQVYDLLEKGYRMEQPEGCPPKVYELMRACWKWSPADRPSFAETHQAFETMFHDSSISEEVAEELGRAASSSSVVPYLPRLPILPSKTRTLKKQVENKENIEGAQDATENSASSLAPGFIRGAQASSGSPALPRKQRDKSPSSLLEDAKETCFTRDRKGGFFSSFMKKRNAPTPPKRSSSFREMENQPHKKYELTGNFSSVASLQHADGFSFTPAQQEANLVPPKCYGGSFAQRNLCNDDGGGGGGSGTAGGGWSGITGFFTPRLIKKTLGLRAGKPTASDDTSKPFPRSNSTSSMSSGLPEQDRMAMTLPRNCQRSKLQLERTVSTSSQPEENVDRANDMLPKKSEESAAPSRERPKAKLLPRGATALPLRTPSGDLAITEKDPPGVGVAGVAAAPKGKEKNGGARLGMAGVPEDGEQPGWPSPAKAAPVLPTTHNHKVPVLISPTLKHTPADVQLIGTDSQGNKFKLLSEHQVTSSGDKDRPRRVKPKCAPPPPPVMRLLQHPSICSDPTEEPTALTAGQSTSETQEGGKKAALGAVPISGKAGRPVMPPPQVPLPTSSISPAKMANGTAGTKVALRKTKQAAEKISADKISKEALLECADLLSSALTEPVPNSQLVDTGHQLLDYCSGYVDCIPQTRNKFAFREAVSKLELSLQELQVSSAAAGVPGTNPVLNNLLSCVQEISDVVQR
Sequence of Tyrosine-protein kinase receptor UFO (Homo sapiens) (P30530 whole entry): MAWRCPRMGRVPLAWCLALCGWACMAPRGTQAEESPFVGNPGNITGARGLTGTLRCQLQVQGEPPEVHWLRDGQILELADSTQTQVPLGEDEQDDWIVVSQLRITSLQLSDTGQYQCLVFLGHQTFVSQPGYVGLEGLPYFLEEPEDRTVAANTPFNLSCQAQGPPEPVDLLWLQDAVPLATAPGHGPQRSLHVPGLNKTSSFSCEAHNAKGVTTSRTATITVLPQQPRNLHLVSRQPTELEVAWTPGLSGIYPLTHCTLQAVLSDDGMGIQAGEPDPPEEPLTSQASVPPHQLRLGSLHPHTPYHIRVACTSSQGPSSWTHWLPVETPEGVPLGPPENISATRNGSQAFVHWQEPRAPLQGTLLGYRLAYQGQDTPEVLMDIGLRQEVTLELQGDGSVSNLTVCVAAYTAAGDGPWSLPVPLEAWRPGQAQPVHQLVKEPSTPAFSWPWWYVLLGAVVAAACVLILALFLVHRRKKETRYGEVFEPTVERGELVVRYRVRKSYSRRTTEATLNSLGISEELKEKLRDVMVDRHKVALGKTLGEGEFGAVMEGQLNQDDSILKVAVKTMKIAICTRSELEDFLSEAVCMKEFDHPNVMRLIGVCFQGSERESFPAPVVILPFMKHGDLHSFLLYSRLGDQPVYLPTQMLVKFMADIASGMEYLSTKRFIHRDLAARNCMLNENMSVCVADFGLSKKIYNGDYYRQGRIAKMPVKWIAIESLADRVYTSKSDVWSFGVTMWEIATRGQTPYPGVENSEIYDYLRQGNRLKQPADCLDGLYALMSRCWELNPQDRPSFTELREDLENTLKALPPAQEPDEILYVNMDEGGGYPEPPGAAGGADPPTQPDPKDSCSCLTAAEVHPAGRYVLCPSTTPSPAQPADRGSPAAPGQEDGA

Broadly, the inhibition is the relative decrease from the control value, in per cent. Regarding `CN(C)CCNC(=O)Nc1ccc(N(C)c2ccnc(Nc3ccc(CS(C)(=O)=O)cc3)n2)cc1`, the inhibition was -1.22% in [1]; 2.92% in experiment [2]; 10.2% in [3]; 5.45% in [4]; 12.3% in experiment [5]; 4.48% in experiment [6]. Moreover, the inhibition in experiment [7] was 15.1%; in [8], 5.59%; in experiment [9], 17.4%; in experiment [10], 4.39%; in experiment [11], 14.5%; in experiment [12], 7.05%. The inhibition in [13] worked out at 14.7%; in experiment [14] it was 5.68%; in experiment [15] it was 19.6%; in experiment [16] it was 3.32%; in [17] it was 11.7%; in [18] it was 5.95%. For the same compound, the inhibition was 16.8% in [19] and -5.4% in [20].

For the compound `Cc1nnc(-c2cccc(-c3ccc(C(=O)NCC4CC4)cc3)c2)o1`, the inhibition in experiment [1] was -1.37%; in experiment [2], 4.38%; in [3], 4.87%; in experiment [4], 4.09%; in [5], 6.67%; in [6] it was 2.13%. The inhibition in experiment [7] came to 5.6%; in experiment [8] it was 4.31%; in experiment [9], 5.92%; in [10], 4.43%; in experiment [11], 5.17%; in experiment [12], 2.61%. Besides, the inhibition amounted to 4.27% in [13]; 5.41% in experiment [14]; 9.95% in experiment [15]; 3.15% in experiment [16]; 5.21% in [17]; 3.81% in experiment [18]. Besides, the inhibition in [19] is 9.01%; in experiment [20], -9.15%.

Take `Nc1ncnc2occ(-c3ccc(NC(=O)Nc4cc(C(F)(F)F)ccc4F)cc3)c12`: the inhibition in [1] was 0.09% and -8.17%; in [2], 5.05% and 2.1%; in experiment [3], 33.4% and 18.4%; in experiment [4] it was 24.2% and 11.5%; in experiment [5], 73.1% and 58.4%; in [6], 56.4% and 49.1%. The inhibition is 84.6% and 76.3% in experiment [7]; 55.7% and 45.2% in experiment [8]; 79.1% and 74% in experiment [9]; 53.6% and 39.2% in [10]; 91.1% and 85% in [11]; 10.7% and 5.56% in [12]. For the same compound, the inhibition was 44.9% and 29.1% in [13]; 10.9% and 4.97% in experiment [14]; 58.9% and 35.7% in experiment [15]; 2.84% and -1.14% in [16]; 22.8% and 12.6% in experiment [17]; 25.2% and 23.9% in experiment [18]. In addition, the inhibition was 64.2% and 56.4% in experiment [19]; -3.96% and -3.19% in experiment [20].

On to `CC(C)c1ccc(-c2cc(-c3c[nH]nc3-c3ccccn3)ccn2)cc1`, for which the inhibition is -0.86% in experiment [1]; 2.44% in experiment [2]; 17.2% in experiment [3]; 7.55% in experiment [4]; 40.1% in experiment [5]; 5.28% in experiment [6]. Moreover, the inhibition in [7] was determined as 38.5%; in experiment [8], 3.86%; in experiment [9] it was 21.4%; in experiment [10] it was 1.9%; in [11] it was 0.44%; in experiment [12], 1.59%. Besides, the inhibition in experiment [13] stood at 22.1%; in [14], 7.53%; in experiment [15], 45.5%; in [16], 1.28%; in [17] it was 3.08%; in experiment [18] it was 8.41%. Also, the inhibition was 16.6% in [19] and -1.3% in [20].

Take `COc1cccc(Nc2nccc(-c3cnn4ncccc34)n2)c1`: the inhibition in experiment [1] was 5.36%; in experiment [2] it was 5.54%; in [3], 23.1%; in [4], 8.68%; in experiment [5], 41.2%; in experiment [6], 8.35%. Moreover, the inhibition in experiment [7] is 45%; in [8] it was 9.38%; in [9], 46.5%; in [10] it was 3.94%; in experiment [11], 30%; in experiment [12], 7.39%. The inhibition in experiment [13] stood at 39.2%; in experiment [14], 4.97%; in experiment [15], 40.9%; in experiment [16] it was 5.36%; in experiment [17], 32.3%; in experiment [18], 6.41%. Also, the inhibition in experiment [19] was 44.2%; in experiment [20], -0.07%.

As to `COC(=O)Nc1nc2cc(Oc3ccc(NC(=O)Nc4ccccc4)cc3)ccc2[nH]1`, the inhibition in experiment [1] is -2.94%; in experiment [2], 4.95%; in experiment [3], 11.4%; in [4] it was 14.1%; in [5], 41%; in [6], 28.9%. Moreover, the inhibition amounted to 47.8% in experiment [7]; 22.5% in experiment [8]; 51.8% in experiment [9]; 15.9% in experiment [10]; 31.3% in [11]; 6.49% in experiment [12]. Also, the inhibition turned out to be 18.9% in experiment [13]; 5.66% in experiment [14]; 11.3% in experiment [15]; 1.19% in experiment [16]; 2.23% in [17]; 9.07% in experiment [18]. For the same compound, the figures for the inhibition in experiment [19] and in [20] were 16.8% and -7.01%, respectively.

As for `O=C(O[C@H]1CN[C@H](C#Cc2cc3ncnc(Nc4ccc5c(ccn5Cc5cc(F)ccc5F)c4)c3s2)C1)N1CCOCC1`, the inhibition in [1] was -0.57%; in [2], 1.52%; in experiment [3], 3.53%; in [4], 4.04%; in [5], 8.92%; in experiment [6], 1.92%. Moreover, the inhibition in experiment [7] turned out to be 3.98%; in experiment [8], 3.74%; in experiment [9] it was 3.88%; in experiment [10], 3.97%; in [11], 3.69%; in experiment [12], 2.24%. In addition, the inhibition in experiment [13] was 4.4%; in experiment [14], 3.14%; in experiment [15], 3.38%; in experiment [16], 4.15%; in [17], 4.73%; in experiment [18], 1.18%. Further, the results for the inhibition in [19] and in experiment [20] were 1.47% and -7.4%, respectively.

Take `Nc1nonc1-c1nc2cnccc2n1C1CC1`: the inhibition in [1] is 7.32% and -5.94%; in [2], 2.67% and 0.93%; in experiment [3] it was 3.5% and 4.4%; in experiment [4], 2.21% and 2.04%; in experiment [5], 0.55% and 1.2%; in [6] it was 0.52% and -0.88%. The inhibition is -0.96% and 2.63% in experiment [7]; 4.06% and 0.83% in experiment [8]; 3.65% and 2.84% in experiment [9]; 2.85% and 1.97% in [10]; 2.56% and 3.11% in experiment [11]; 3.83% and 3.92% in experiment [12]. For the same compound, the inhibition was 4.12% and 4.54% in [13]; 5.16% and -2.65% in [14]; 8.03% and 2.25% in [15]; 2.63% and -1.89% in [16]; 5.84% and 0.48% in [17]; 3.44% and -2.1% in [18]. Further, the inhibition was 5.37% and -2.96% in experiment [19]; -7.63% and -3.39% in experiment [20].

In the case of `CS(=O)(=O)Nc1ccc(-c2ccc3c(NC(=O)C4CC4)n[nH]c3c2)cc1`, the inhibition was 5.45% in experiment [1]; 2.53% in experiment [2]; 5.92% in [3]; 4.24% in experiment [4]; 17.5% in experiment [5]; 4.89% in experiment [6]. Further, the inhibition in [7] amounted to 20.3%; in experiment [8], 4.73%; in [9], 9.35%; in experiment [10] it was 4.61%; in experiment [11], 16.9%; in experiment [12], 5.2%. In addition, the inhibition in experiment [13] came out at 9.04%; in experiment [14], 3.79%; in [15], 9.67%; in experiment [16], 3.16%; in experiment [17] it was 11%; in [18], 2.46%. For the same compound, the inhibition in experiment [19] was 4.71%; in experiment [20], -3.54%.

In the case of `CN1CCC(C(=O)Nc2n[nH]c3nc(-c4ccc(O)cc4)c(Br)cc23)CC1`, the inhibition was -4.52% in [1]; 2.77% and -0.12% in experiment [2]; 13.4% and 6.5% in experiment [3]; 4.9% and 3.81% in [4]; 15.7% and 13.9% in experiment [5]; 1.55% and 2.92% in [6]. The inhibition in [7] is 13.9% and 9.89%; in experiment [8] it was 3.16% and 3.78%; in experiment [9], 17.1% and 15.7%; in experiment [10], 2.49% and 2.76%; in experiment [11], 22.5% and 15.6%; in experiment [12] it was 3.92% and 2.19%. Besides, the inhibition was 15.1% and 9.74% in experiment [13]; 0.28% and 3.94% in experiment [14]; 10.7% and 12.2% in experiment [15]; 2.7% and 5.6% in [16]; 31.6% and 35.4% in [17]; -0.95% and 2.31% in [18]. The inhibition in experiment [19] was 4.33% and 4.83%; in [20] it was -5.65% and -3.46%.

Regarding `CCS(=O)(=O)c1ccc(OC)c(Nc2ncc(-c3cccc(F)c3)o2)c1`, the inhibition in [1] was -6.17%; in experiment [2] it was 30.8%; in [3], 80.4%; in experiment [4], 40.8%; in experiment [5], 85.8%; in [6], 38.6%. The inhibition in experiment [7] was 85%; in experiment [8], 41.9%; in experiment [9], 86.4%; in [10], 4.78%; in experiment [11] it was 25.1%; in experiment [12] it was 52.5%. The inhibition in experiment [13] stood at 90.2%; in experiment [14] it was 39.8%; in [15], 77.5%; in [16], 4.12%; in [17], 7.35%; in experiment [18], 32.8%. Besides, the inhibition in experiment [19] is 74.6%; in experiment [20] it was -6.71%.

With `COc1cc(N2CCN(C(C)C)CC2)ccc1Nc1nc(Nc2cccc3ncccc23)c2cc[nH]c2n1`, the inhibition was -4.19% in experiment [1]; 0.09% in experiment [2]; 0.59% in experiment [3]; 2.17% in [4]; 3.86% in [5]; 2.31% in experiment [6]. Besides, the inhibition in experiment [7] was determined as 3.99%; in experiment [8], 1.61%; in experiment [9], 3.51%; in [10], 1.61%; in experiment [11], 0.12%; in [12], 0.03%. The inhibition in experiment [13] worked out at 2.91%; in experiment [14] it was 1.91%; in [15], 9.59%; in experiment [16], 51.7%; in experiment [17], 86.3%; in [18], 4.93%. The inhibition in [19] amounted to 8.07%; in experiment [20] it was 1.7%.
